Compound activity deposited in PubChem by Broad Institute.
C2C12 statin: protects C2C12 myotubes from simvastatin toxicity; ATP luminescence, 48 h; scaled: DMSO 0, geranylgeraniol control 100; rescue of ATP level, % at 7.49 µM; 330,000 tested, 0.78% active;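 active means mean ATP rescue above about 67%, or every replicate alone reaching that limit, limit read from the data, passing the limit was not always enough; inconclusive means no clear call, values can overlap the other calls; inactive means mean under the limit and some replicate under it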;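 further: myotubes were challenged with 10 µM simvastatin during compound exposure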
TRPM1 prom inh: reduces MITF-dependent TRPM1 promoter luciferase signal; inhibition, % at 12.5 µM; 330,000 tested, 0.83% active; SK-MEL-5 TRPM1 promoter luciferase, 24 h;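 active means mean inhibition across replicates of 60% or more, whatever share of single replicates reaches that level; inconclusive means some that reach 60%, reason not given; inactive means mean inhibition across replicates below 60%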
MITF act: MITF TRPM1 promoter activation in melanoma cells; SK-MEL-5 TRPM1-promoter luciferase, 24 h; % of positive control, neutral wells = 0; activation, % at 12.5 µM; AID 588334; 300,000 tested, 0.75% active;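 active means mean activation of at least 80% with every replicate also reaching 80%; inconclusive means mean reaches 80% but some replicate falls short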
LMP1 NFkB inh: Epstein-Barr LMP1 NF-kappaB reporter inhibition. 350,000 tested, 0.69% active. LMP1-induced NF-kappaB luciferase reporter cells, luminescence. AID 504558. inhibition, % at 12.5 µM; in the data active means inhibition above about 41%; inconclusive means no clear call, values can overlap the other calls
esBAF inh: inhibitors of esBAF chromatin remodeling in mouse ES cells | 350,000 tested, 2% active | Bmi1-luciferase knock-in reporter, 24 h; 100% = twice the neutral-well signal | reporter increase, % at 12.5 µM; in the data active means activation above about 40%; inconclusive means no clear call, values can overlap the other calls;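 further: a rise in the Bmi1 reporter signal indicates esBAF inhibition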
Wnt bcat act: Wnt/beta-catenin pathway activation; Wnt/beta-catenin reporter cell assay, activator, plate reader; activation, % at 9.35 µM; 300,000 tested, 1.2% active; in the data active means activation above about 30%, passing the limit was not always enough; inconclusive means no clear call, values can overlap the other calls
Of the large screens only hits and unclear results are named; the others gave an inactive call. An excerpt weighted towards active compounds, which were near 4% of everything screened.

COc1ccc(C(O)c2ncc(-c3ccc4ccccc4c3)[nH]2)cc1 (configuration not stated)	none (no result: TRPM1 prom inh, MITF act, LMP1 NFkB inh, Wnt bcat act)
O=C(O)c1cccc(Cn2c(Cl)c(/C=N/Nc3ccccc3)sc2=O)c1	none (no result: C2C12 statin, esBAF inh, Wnt bcat act)
O=C(COc1ncnc2ccccc12)c1ccc2c(c1)OCCO2	C2C12 statin 72.2
O=C1C(C2=C(O)c3ccccc3C2=O)=Nc2ccccc21	TRPM1 prom inh 66 (no result: MITF act, Wnt bcat act)
COc1ccc(N=C2SCC(=O)N2C)cc1	none (no result: TRPM1 prom inh, MITF act)
O=C(O)c1cccc2c1C(=O)c1ccccc1C2=O	none
COC(=O)c1ccc(COc2ccc(C)cc2[N+](=O)[O-])o1	Wnt bcat act 36 (no result: C2C12 statin, MITF act, esBAF inh)
C[C@@H]1CN([C@H](C)CO)C(=O)Cc2cc(NC(=O)CCCCCC(=O)Nc3ccccc3N)ccc2O[C@@H]1CN(C)S(=O)(=O)c1cn(C)cn1	none (no result: TRPM1 prom inh, MITF act, LMP1 NFkB inh, Wnt bcat act)
C(=N\Nc1nc(-c2ccccc2)cs1)/c1cccs1	Wnt bcat act 56 (no result: C2C12 statin, esBAF inh)
O=[N+]([O-])c1ccc(N/N=C/c2sc(N3CCOCC3)nc2-c2ccccc2)c(S(=O)(=O)Nc2ccccc2Cl)c1	TRPM1 prom inh 65 (no result: C2C12 statin, esBAF inh)
CC(=O)N1CC(C)Sc2ccc(S(=O)(=O)NCc3ccccc3Cl)cc21 (configuration not stated)	none
O=C(Nc1ccccc1F)c1ccn[nH]1	none (no result: C2C12 statin, esBAF inh)
CCNC(=O)C[C@H]1C=C[C@H](NC(=O)C2CC2)[C@@H](CO)O1	none (no result: TRPM1 prom inh, MITF act, LMP1 NFkB inh, Wnt bcat act)
Cn1cc(Cc2ccc(C(=O)N3CCCCC3)cn2)c2ccccc21	none (no result: TRPM1 prom inh, MITF act, LMP1 NFkB inh)
COc1ccc(C(=O)Nc2ccccn2)cc1	none (no result: Wnt bcat act)
COc1ccccc1CN1CC(C(=O)NCc2cccc(C)n2)CCC1=O (configuration not stated)	none
Fc1ccccc1Cc1noc(CN2CCC(OCc3cccnc3)CC2)n1	none (no result: C2C12 statin, esBAF inh)
C=CCNc1ncnc2c1ncn2[C@H]1CN(Cc2ccccc2)C[C@@H](CO)O1	none (no result: TRPM1 prom inh, MITF act, LMP1 NFkB inh)
O=S(=O)(c1ccc(Cl)s1)N1CCCc2cccc(O)c21	esBAF inh 83.8, Wnt bcat act 38.8 (no result: MITF act)
Cc1ccc(NC(=O)CC2C(=O)OCC3CCCCN32)cc1Cl (configuration not stated)	none (no result: Wnt bcat act)
Fc1ccc2cnc(-c3ccccc3F)cc2c1	esBAF inh 54
Cc1ccc(C(=O)NCC(=O)N(C)Cc2cccc(F)c2)s1	LMP1 NFkB inh 51
CCN(CC)C(=O)CN(c1ccc(F)c(Cl)c1)S(C)(=O)=O	C2C12 statin 70
CCOC(=O)C1=C(C)NC(=O)NC1c1ccc(OCC(N)=O)cc1 (configuration not stated)	none
CCCCCCCC(=O)N/N=C/c1ccc(Br)cc1	C2C12 statin 133.5 (no result: Wnt bcat act)
COC(=O)c1ccc2c(C)c(C3(O)CCCCC3)[nH]c2c1	esBAF inh 66
CCOC(=O)c1cc2sccc2n1CC(=O)O	none
Cc1ccc(Nc2c(-c3ccc(C)o3)nc3ncccn23)cc1	none
c1ccc(Nc2nc3ccccc3n3nnnc23)cc1	esBAF inh 74.6
NC(=O)c1nsc(C(=O)N(Cc2cccnc2)C(C(=O)NCc2ccc(F)cc2)c2ccc(O)cc2)c1N (configuration not stated)	none
COc1cc2ccccc2cc1C(=O)Nc1cccnc1	esBAF inh 48 (no result: C2C12 statin)
COc1ccc(CNC(=O)c2ccc(NC(=O)CC3SC(N4CCCC4)=NC3=O)cc2)cc1 (configuration not stated)	none (no result: MITF act, Wnt bcat act)
CCCC(=O)OCCNc1cc(Sc2nccn2C)c2nonc2c1[N+](=O)[O-]	TRPM1 prom inh 101
COC(=O)CCCC(=O)N1CCOCCN(C(=O)CCCC(=O)OC)CCOCC1	C2C12 statin 110
CC1(O)CC(c2ccc(Cl)cc2)=NN1C(=O)c1ccc(Cl)cc1 (configuration not stated)	none
COc1ccc(NC(=O)C=C(C)C)cc1Cl	none (no result: Wnt bcat act)
CC1(C)OC(=O)N(c2cccnc2)C1(C)O (configuration not stated)	none (no result: Wnt bcat act)
O=C(CSc1nnc(-c2ccc(O)cc2)o1)Nc1cccc(O)c1	Wnt bcat act 34
Cc1cc(C)n2c(SCC(=O)Nc3cccc(S(N)(=O)=O)c3)nnc2n1	none
Nc1nc(Nc2ccccc2F)nc(N2CCCC2)c1[N+](=O)[O-]	MITF act 88, esBAF inh 70
CN(CCC#N)C(=O)COC(=O)c1ccccc1C(=O)c1ccc(Cl)c([N+](=O)[O-])c1	TRPM1 prom inh 66 (no result: C2C12 statin, esBAF inh)
CC(C)NC(=O)C(=O)NCCc1ccc(Cl)cc1	none (no result: Wnt bcat act)
COc1cccc(NC2SC(=O)N(c3ccccc3)C2=O)c1 (configuration not stated)	esBAF inh 59 (no result: TRPM1 prom inh, MITF act)
CCCn1cnc2cc(NC(=O)c3ccco3)ccc21	none
Cc1ccc(NC(=O)C2CCCN(S(=O)(=O)c3ccc4[nH]c(=O)ccc4c3)C2)nc1 (configuration not stated)	none
CCC(=O)NC(=S)Nc1ccc(-c2nc3ccc(C)cc3s2)cc1	MITF act 113, esBAF inh inconclusive, Wnt bcat act 36
COC(=O)c1ccccc1NC(=S)N(Cc1ccc2c(c1)OCO2)Cc1cc2ccc(C)cc2[nH]c1=O	none (no result: Wnt bcat act)
CCOC(=O)N1CCN(C(=O)c2oc3ccc(S(=O)(=O)N4CCOCC4)cc3c2C)CC1	C2C12 statin 95.4
Cc1ccc(-c2cc(C(F)(F)F)n3nc(C(=O)Nc4ccon4)cc3n2)cc1C	none
CC(C)N(C(=O)COC(=O)c1ccccc1C(=O)c1ccc(Cl)c([N+](=O)[O-])c1)C(C)C	none (no result: C2C12 statin, esBAF inh)
COc1cc(/C=C/c2ccc3cccc(O)c3n2)c(Br)cc1O	esBAF inh 40
CCOC(=O)c1ccc(NC(=O)Cn2ncc(Cl)c(Cl)c2=O)cc1	TRPM1 prom inh 103 (no result: C2C12 statin, esBAF inh)
COc1ccc(C(=O)Nc2nc3ccccc3s2)c(OC)c1	TRPM1 prom inh 84, LMP1 NFkB inh 85 (no result: MITF act)
Cc1cn(S(=O)(=O)c2ccccc2[N+](=O)[O-])cn1	none (no result: C2C12 statin, esBAF inh)
CCCCCCC[C@@H](C/C=C/CCC(=O)N(C)C/C(=C/Cl)C/C(=C\C(=O)N1CC(OC)=CC1=O)OC)OC	TRPM1 prom inh 75
CCCCN(C)CCN1C(=O)C2C(C(=O)Nc3ccc(Cl)cc3)C3C=CC2(O3)C1C(=O)NC1CCCCC1 (configuration not stated)	none
CCOC(=O)/C=c1\s/c(=C\c2ccc3cc(OC)ccc3c2)c(=O)n1CC(=O)NCC1CCCO1 (configuration not stated)	TRPM1 prom inh 68.0 (no result: C2C12 statin, esBAF inh, Wnt bcat act)
O=C(Nc1ccc(NC(=O)c2ccco2)cc1)c1ccco1	esBAF inh 46
CC(C)(C)c1nn(-c2ccccc2)c2[nH]c(=O)c(CNCc3ccco3)cc12	TRPM1 prom inh 67 (no result: Wnt bcat act)
